# In PubChem BioAssay AID1259421 (Broad Institute, 2018):
# “And” between values parts separate entries of the source, which are not always exact repeats. Equal entries are not always repeated. Among all 6,400 compounds or so, about 610 (9.5%) were called active. The full list was thinned out, with actives kept by preference. A number with no mark means an inactive call. Cut-off read from the data, not from the text of the source: active = activity change below about -70%; inconclusive = no clear call, values can overlap the other calls; inactive = above that.
# Assay: T. gondii ME49Luc in HeLa cells, luciferase assay, 72 h, no IFN-y (AID 1259421)
# Conditions: stronger effect = lower value, concentration not given here
row,SMILES,"activity change, negative = inhibition"
1,CCCCC/C=C\C[C@@H](O)/C=C/C=C/C=C\[C@@H](O)CCCC(=O)O,7.41%
2,CC1CCC(C(=O)N(c2cc(C#CC(C)(C)C)sc2C(=O)O)C2CCC(O)CC2)CC1 (centres undefined),16.2%
3,CC[C@H]1CN2CCc3cc(OC)c(OC)cc3C2C[C@@H]1CC1NCCc2cc(OC)c(OC)cc21 (some centres undefined),-81.1% (active) and -96.6% (active)
4,NCCCC[C@H](NC(=O)[C@@H](Cc1cc(Br)c(O)c(Br)c1)NC(=O)N1CCC(N2Cc3ccccc3NC2=O)CC1)C(=O)N1CCN(c2ccncc2)CC1,15.1%
5,CCN(CC)CC1CCN(c2ncc3ncnc(Nc4ccc(F)c(Cl)c4)c3n2)CC1,-13.4% and 3.34%
6,O=C(O)CCC(=O)O,-23.1%
7,CC(O)CCCCn1c(=O)c2c(ncn2C)n(C)c1=O (centres undefined),-6.61%
8,Cc1ccc([N+](=O)[O-])cc1S(=O)(=O)N(C)/N=C/c1cnc2ccc(Br)cn12,-80.3% (active)
9,O=C(Nc1ccccc1)Nc1ccc(-c2ccc(C(=O)[C@@H]3CCC[C@@H]3C(=O)O)cc2)cc1,16.1%
10,Cc1ccc(-c2nn(C(C)(C)C)c3ncnc(N)c23)cc1,-88.2% (active) and -83% (active)
11,C=C[C@@](C)(O)CCC1C(=C)CCC2[C@@](C)(CO)CCC[C@]12C (some centres undefined),13.4%
12,Cc1cc(C(C)(C)CC(C)(C)C)ccc1OCCOCC[N+](C)(C)Cc1ccccc1,-1.86%
13,Fc1ccc(C(c2ccccc2)(c2ccccc2F)n2ccnc2)cc1 (centres undefined),-44.6%
14,c1ccc(CNc2nc(NCc3ccccc3)c3ccccc3n2)cc1,-83.6% (active)
15,CCN(CC)CCOCCOC(=O)C(CC)(CC)c1ccccc1,22.3%
16,COc1ccc(-c2coc3c(O)c(O)c(OC)cc3c2=O)cc1,77.9%
17,CC[C@@]1(O)C(=O)OCc2c1cc1n(c2=O)Cc2cc3cc(O)ccc3nc2-1,-73.3% (active) and -92.8% (active)
18,COc1ccc(Nc2ncnc3ccc(OC)cc23)cc1,3.66% and 3.52%
19,CCCc1c(OCCCCc2nn[nH]n2)ccc(C(C)=O)c1O,3.01%
20,Cc1nc(NC(=O)N2CCC[C@H]2C(N)=O)sc1-c1ccnc(C(C)(C)C(F)(F)F)c1,-3.31%

row,SMILES,"activity change, negative = inhibition"
1,Clc1ccc(COC(Cn2ccnc2)c2ccc(Cl)cc2Cl)c(Cl)c1 (centres undefined),-91.6% (active)
2,COc1cc(OC)c2c(=O)c(OC)c(-c3ccccc3)oc2c1,43.5%
3,CNc1cc(OC)c(C(=O)NC2CCN(Cc3ccccc3)C2C)cc1Cl (centres undefined),3.06%
4,O=C(O)CCc1nc2ccccc2[nH]1,7.52% and 21.6%
5,COc1ccc(C(=O)/C=C/c2ccccc2)cc1,157%
6,O=C(Nc1cc(C(F)(F)F)cc(C(F)(F)F)c1)c1cc(Cl)ccc1O,-83.9% (active)
7,Cn1ncc(Cl)c1-c1cc(C(=O)N[C@H](CN)Cc2cccc(F)c2)sc1Cl,-49.2%
8,Nc1nc(Cl)nc2c1ncn2[C@@H]1O[C@H](CO)[C@@H](O)[C@@H]1F,-81.3% (active)
9,Cc1c(C)c2c(c(C)c1OC(=O)CCC(=O)O)CC[C@@](C)(CCC[C@H](C)CCC[C@H](C)CCCC(C)C)O2,19.4%
10,CCN(CC)CC1CCCCN1CC(=O)N1c2ccccc2C(=O)Nc2cccnc21 (centres undefined),5.74% and 8.21%
11,COc1cc(/C=C(\C#N)C(N)=O)cc(CSc2nc3ccccc3s2)c1O,-5%
12,COc1ccc(-c2coc3cc(O)ccc3c2=O)c(OC)c1,11.6%
13,C#C[C@]1(O)CC[C@H]2[C@@H]3CCC4=CC(=O)CC[C@@H]4[C@H]3CC[C@@]21CC,-67.7%
14,O=C(O)CN1CCN(CC(=O)O)CCN([C@H](CO)C(O)CO)CCN(CC(=O)O)CC1.[Gd] (some centres undefined),8%
15,CCCc1ncc(C(=O)O)s1,6.47%
16,N#C/C(=C/c1ccc(O)c(O)c1)C(=O)Nc1ccccc1,11.3%
17,N#C/C(=C\c1ccc(O)c(O)c1)C(=O)NC1CCC(CC2CCC(NC(=O)/C(C#N)=C/c3ccc(O)c(O)c3)CC2)CC1 (centres undefined),-83.2% (active)
18,C[N+](C)(C)C[C@H](O)CC(=O)O,9.13%
19,CCOC(=O)[C@H](CCc1ccccc1)N[C@H](C)C(=O)N1C2CCCCC2C[C@H]1C(=O)O (some centres undefined),14.3% and 13.5%
